Experimental data published in PubChem BioAssay (Tox21).
Results filed as inconclusive are left out. Active and inactive are the calls of the source. Calls come from the whole dose curve.

biological target: Acetylcholinesterase (Homo sapiens) (UniProt P22303); assay: Acetylcholinesterase (AChE) small molecule antagonists: colormetric cell-based qHTS assay (AID 1347395); settings: SH-SY5Y cells AChE activity, colorimetric (Ellman); series mostly up to 115 µM; activity, negative = inhibition: at the top concentration; note: nearly all actives have a fitted effect of over 30% in size
In short: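 Cells (SH-SY5Y, 2,000 per well) are seeded and left overnight at 37 C. Compound is added for 30 min, then DTNB and acetylthiocholine for a further 90 min at 37 C before absorbance-based thiocholine detection.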
% is set by controls: 0 for no effect and ±100 for the full control effect.

Acetylcholinesterase (Homo sapiens), sequence (P22303 whole entry, looked up): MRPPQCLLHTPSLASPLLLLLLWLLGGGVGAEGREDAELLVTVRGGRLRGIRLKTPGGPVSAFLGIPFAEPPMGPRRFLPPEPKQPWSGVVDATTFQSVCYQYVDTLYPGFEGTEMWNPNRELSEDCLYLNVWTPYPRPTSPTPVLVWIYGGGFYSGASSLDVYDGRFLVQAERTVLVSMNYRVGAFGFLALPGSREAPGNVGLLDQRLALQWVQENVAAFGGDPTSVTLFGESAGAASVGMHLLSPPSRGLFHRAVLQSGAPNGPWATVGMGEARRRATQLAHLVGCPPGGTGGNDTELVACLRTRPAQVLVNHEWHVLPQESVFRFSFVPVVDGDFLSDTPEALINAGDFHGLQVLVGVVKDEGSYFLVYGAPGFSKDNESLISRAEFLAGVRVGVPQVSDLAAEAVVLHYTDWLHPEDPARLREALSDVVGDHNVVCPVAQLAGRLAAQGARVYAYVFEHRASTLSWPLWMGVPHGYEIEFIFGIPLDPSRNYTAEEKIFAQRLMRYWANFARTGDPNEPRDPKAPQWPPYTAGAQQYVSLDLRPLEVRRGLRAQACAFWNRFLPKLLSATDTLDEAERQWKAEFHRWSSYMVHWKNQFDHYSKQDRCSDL

Structure (SMILES) | activity, negative = inhibition
CCCCCCCC/C=C/CCCOC(C)=O | 0.316% (inactive)
C=CC1CC2C=CC1C2 (stereo not given) | -0.409% (inactive)
O=C(Cl)c1cccc([N+](=O)[O-])c1 | -0.511% (inactive)
N=C(N=C(N)N)N1CCOCC1 | 2.74% [at 52.9 µM] (inactive)
Cc1occc1C(=O)Nc1ccc(C(=O)N2CCC(F)(F)/C(=C\C(=O)N3CCC(N4CCCCC4)CC3)c3ccccc32)cc1 | -2.17% [at 52.9 µM] (inactive)
CC(C)=CCC/C(C)=C\C#N | -17.3% (inactive)
O=C(Cn1ccnc1[N+](=O)[O-])NCCO | 0.486% [at 52.9 µM] (inactive)
C[C@H](CCC(=O)O)[C@H]1CC[C@H]2[C@@H]3[C@H](O)C[C@@H]4C[C@H](O)CC[C@]4(C)[C@H]3C[C@H](O)[C@]12C | 4.34% [at 52.9 µM] (inactive)
C=CS(=O)(=O)O | 4.46% (inactive)
Clc1ccnc(Cl)n1 | 0.679% (inactive)
O=C(O)c1c2ccccc2cc2ccccc12 | -1.21% (inactive)
CN(C)CCN(C)CCO | 2.79% (inactive)
Nc1c(Br)cc([N+](=O)[O-])cc1Br | 2.48% (inactive)
COc1ccnc(CS(=O)c2nc3ccc(OC(F)F)cc3[nH]2)c1OC (stereo not given) | -4.57% [at 52.9 µM] (inactive)
CO[Si](OC)(c1ccccc1)c1ccccc1 | 1.48% (inactive)
CCCCOCCOC(=O)c1cccnc1 | -1.51% [at 52.9 µM] (inactive)
COc1ncnc(NS(=O)(=O)c2ccc(N)cc2)c1OC | 1.42% [at 52.9 µM] (inactive)
COC(=O)CC#N | 1.63% (inactive)
CCCC(=O)OCc1ccccc1 | 1.7% (inactive)
C=C(C)C(=O)OCCCCCCCCCCOC(=O)C(=C)C | 2.8% (inactive)

Structure (SMILES) | activity, negative = inhibition
Cc1cn[nH]c1 | -1.94% [at 52.9 µM] (inactive)
CC(C)CCOCc1ccccc1 | -0.802% (inactive)
CCOC(=O)c1cnc2c(cnn2CC)c1NN=C(C)C | -0.24% [at 52.9 µM] (inactive)
CCOC(=S)SSC(=S)OCC | -0.316% (inactive)
CCCCCCCCCC[N+](C)(C)[O-] | 8.13% (inactive)
CN1[C@@H]2CC[C@H]1CC(NC(=O)n1c(=O)[nH]c3ccccc31)C2 (stereo not given in full) | 0% [at 52.9 µM] (inactive)
COc1ccc(-c2cc(=S)ss2)cc1 | -3.13% [at 52.9 µM] (inactive)
CCCCCCCCCC(=O)N(C)C | 2.15% (inactive)
[Ca+2] | 0% (inactive)
O=C1CC[C@@H](C(=O)O)N1 | -1.89% [at 52.9 µM] (inactive)
CCCCCCCCCI | 0.196% (inactive)
C=C1C[C@@]23CC[C@H]4[C@@](C)(CCC[C@@]4(C)C(=O)O[C@@H]4O[C@H](CO)[C@@H](O)[C@H](O)[C@H]4O)[C@@H]2CC[C@]1(O[C@@H]1O[C@H](CO)[C@@H](O)[C@H](O[C@@H]2O[C@H](CO)[C@@H](O)[C@H](O)[C@H]2O)[C@H]1O[C@@H]1O[C@H](CO)[C@@H](O)[C@H](O)[C@H]1O)C3 | 1.02% (inactive)
C=Cc1ccc(S(=O)(=O)O)cc1 | -3.25% (inactive)
Cc1ccc(C(C)OC(=O)C2(C)CCC(C(=O)O)C2(C)C)cc1 (stereo not given) | 1.23% [at 52.9 µM] (inactive)
CC(=O)C1CCCCC1=O (stereo not given) | 1.29% (inactive)
COc1ccc(OC)c(OC)c1 | 0.838% (inactive)
COC(=O)CCSCCC(=O)OC | 0.714% (inactive)
CC[C@@]1(O)C(=O)OCc2c1cc1n(c2=O)Cc2c-1nc1ccccc1c2/C=N/OC(C)(C)C | 1.96% [at 52.9 µM] (inactive)
Cn1cc(C(=O)[C@@H]2CCc3nc[nH]c3C2)c2ccccc21 | -10.2% [at 52.9 µM] (inactive)
C=C(C)CCCC | -0.573% (inactive)
